From publication PMC5540273 (PLoS ONE, 2017)

system: FGFR2; conditions: concentration: 1 μM, replicates: in singlicate; n = 1
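Note: KINOMEscan kinase panel screen.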

O=C(Nc1cccc(-c2nn3ccccc3c2-c2ccnc(Nc3cccc(F)c3)n2)c1)c1c(F)ccc(F)c1Cl [GSK357952] and COc1cc(Nc2nccc(-c3c(-c4cccc(NC(=O)c5c(F)cccc5F)c4)nn4ccccc34)n2)cc(OC)c1OC [GSK323521] are the same in “%Inh” value: 0% for the first, 0% for the second.

First: Nc1ncnc2c1nc(-c1ccccc1)n2-c1ccccc1 [SKF-97293]
Second: Cl.Cl.NCC(NC(=O)c1cc(-c2ccccc2)c(-c2ccnc3[nH]ccc23)s1)c1ccccc1 (centres unmarked) [GSK1321561]
The “%Inh” value of the first is higher: 20% for the first, 14% for the second.

First: Cc1cccc(Nc2nc(N[C@H]3CCNC3)ncc2C(N)=O)c1.Cl [GSK2197149]
Second: Cc1ccc(C)c(NC(=O)NC2CCN(c3ccnc(Nc4ccc(F)cc4)n3)C2)c1 (centres unmarked) [GSK1379720]
The “%Inh” value of the first is lower: 0% for the first, 14% for the second.

First: COc1cccc(C2=C(Nc3ccc(Cl)c(C(=O)O)c3)C(=O)NC2=O)c1 [SB-390769]
Second: CC(=O)Nc1nc2cnc(Nc3cc(NC(=O)c4cccc(C5(C#N)CC5)c4Cl)ccc3C)nc2s1
The “%Inh” value of the first is lower: 0% for the first, 15% for the second.

First: c1ccc(Oc2ccc(Nc3ccnc4cc(-c5ccc(CNCCN6CCOCC6)o5)ccc34)cc2)nc1 [GW567145]
Second: CN1CCN(Cc2cccc(-c3ccc4c(Nc5ccc(Oc6ccccc6)cc5)ccnc4c3)c2)CC1 [GW578342]
The “%Inh” value of the first is higher: 4% for the first, 0% for the second.

First: CNC(=O)c1ccccc1Nc1nc(Nc2ccc(N3CCOCC3)cc2)ncc1Cl.Cl [GSK1576028]
Second: CC(=O)N1CCN(c2ccc(Nc3nccc(-c4sc(C(C)C)nc4-c4cccc(NS(=O)(=O)c5cccc(Cl)c5)c4)n3)cn2)CC1 [GSK1660437]
The “%Inh” value of the first is higher: 97.2% for the first, 0% for the second.

Fc1ccc(-c2ncn(C3CCNCC3)c2-c2ccnc(Oc3ccc(-c4ccccc4)cc3)n2)cc1 [SB-245391] and Nc1ncc(-c2ccc3nccc(-c4ccncc4)c3c2)cc1S(=O)(=O)N1CCOCC1 [GSK1627798] are the same in “%Inh” value: 0% for the first, 0% for the second.

First: Cn1cc(-c2ccc3c(c2)CCN3C(=O)Cc2cccc(F)c2)c2c(N)ncnc21 [GSK2603358]
Second: CN(C)S(=O)(=O)c1cc(-c2ccc3nccc(-c4cccc(S(N)(=O)=O)c4)c3c2)cnc1N [GSK1669921]
The “%Inh” value of the first is lower: 0% for the first, 22% for the second.

Compared with COc1cc(Nc2nccc(N3CCC(NC(=O)c4cc5ccccc5s4)C3)n2)cc(OC)c1OC (centres unmarked) [GSK1379760], COc1cc(Nc2ncc3c(C)nc(-c4cc5ccccc5[nH]4)n3n2)cc(OC)c1OC [GW869516] is higher in “%Inh” value: 0% for the first, 21% for the second.

CCn1c(-c2nonc2N)nc2c(C#CC(C)(C)O)ncc(OCCCCN)c21.O=C(O)C(F)(F)F.O=C(O)C(F)(F)F [GSK507274] was tested, and the “%Inh” value was 60%.

system: FGFR3; conditions: concentration: 1 μM, replicates: in singlicate; n = 1

First: Cn1cc(-c2[nH]c3cc(NC(=O)[C@H](N)C4CCCCC4)cc4c3c2C=NNC4=O)cn1
Second: Cc1cccc(Nc2nc(N[C@H]3CCNC3)ncc2C(N)=O)c1.Cl [GSK2197149]
The “%Inh” value of the first is higher: 86% for the first, 3% for the second.

Compared with O=C(Nc1ccccc1F)NC1CCN(c2ccnc(Nc3ccc(F)cc3)n2)CC1 [GSK1379800], COc1ccc(CNC(=O)NC2CCN(c3ccnc(Nc4ccc(F)cc4)n3)CC2)cc1 [GSK1379788] is higher in “%Inh” value: 0% for the first, 8% for the second.

Going from Cc1ccc(F)c(C(=O)Nc2cccc(-c3nn4ccccc4c3-c3ccnc(Nc4cccc(F)c4)n3)c2)c1F [GSK361061] to O=C(Nc1cccc(-c2nn3ccccc3c2-c2ccnc(Nc3cccc(F)c3)n2)c1)c1c(F)ccc(F)c1Cl [GSK357952], the “%Inh” value falls from 21% to 19%.

Going from O=C(O)C(F)(F)F.O=C(O)C(F)(F)F.O=c1[nH]ccc2nc(N[C@@H]3CCCNC3)nc(Nc3ccc(S(=O)(=O)N4CCOCC4)cc3)c12 [GSK2177277] to CNC(=O)c1ccccc1Nc1nc(Nc2ccc(N3CCOCC3)cc2)ncc1Cl.Cl [GSK1576028], the “%Inh” value rises from 62% to 99%.

Compared with CN1CCN(CCCNc2nccc(-c3c(-c4ccc(F)cc4)nn4cc(C(F)(F)F)ccc34)n2)CC1 [GW621581], CSc1cccc2c(-c3ccncn3)c(-c3ccc(F)cc3)nn12 [GW514786] is higher in “%Inh” value: 0% for the first, 4% for the second.

Going from O=C(Nc1cccc(-c2nn3ccccc3c2-c2ccnc(Nc3cccc(C(F)(F)F)c3)n2)c1)c1c(F)cccc1F [GSK292658] to COc1cc(Nc2nccc(-c3c(-c4cccc(NC(=O)c5c(F)cccc5F)c4)nn4ccccc34)n2)cc(OC)c1OC [GSK323521], the “%Inh” value rises from 9% to 12%.

Compared with COc1ccc(Nc2nccc(N3CCC(NC(=O)Nc4cccc(OC)c4)C3)n2)cc1 (centres unmarked) [GSK1379742], Cc1ccc(C)c(NC(=O)NC2CCN(c3ccnc(Nc4ccc(F)cc4)n3)C2)c1 (centres unmarked) [GSK1379720] is lower in “%Inh” value: 5% for the first, 2% for the second.

Cc1cccc(NC(=O)Nc2ccc(Oc3ncnc4ccn(C)c34)cc2)c1 and O=C(Nc1cccc(Oc2ccc3nc(NC(=O)C4CC4)cn3n2)c1)c1ccccc1C(F)(F)F are the same in “%Inh” value: 0% for the first, 0% for the second.

First: O=C(NC1CCN(c2ccnc(Nc3ccc(F)cc3)n2)C1)c1cc2ccccc2s1 (centres unmarked) [GSK1379716]
Second: COc1cc(Nc2nccc(N3CCC(NC(=O)c4cc5ccccc5s4)C3)n2)cc(OC)c1OC (centres unmarked) [GSK1379760]
The “%Inh” value of the first is lower: 16% for the first, 18% for the second.

Compared with O=c1[nH]cc(-c2ccc(N3CCOCC3)cc2)c2sc(-c3cn[nH]c3)cc12 [GSK2276055], Nc1ncc(-c2ccc3nccc(-c4ccncc4)c3c2)cc1S(=O)(=O)N1CCOCC1 [GSK1627798] is lower in “%Inh” value: 21% for the first, 6% for the second.

Going from Nc1ncc(-c2cccnc2)c2scc(-c3ccc4c(c3)CCN4C(=O)Cc3ccccc3)c12 [GSK683281] to Cn1cc(-c2ccc3c(c2)CCN3C(=O)Cc2cccc(F)c2)c2c(N)ncnc21 [GSK2603358], the “%Inh” value falls from 7% to 0%.

Cl.Cl.NCC(NCc1ccc(-c2ccnc3[nH]ccc23)s1)c1ccccc1 (centres unmarked) [GSK1321565] and Cl.Cl.NCC(NC(=O)c1cc(-c2ccccc2)c(-c2ccnc3[nH]ccc23)s1)c1ccccc1 (centres unmarked) [GSK1321561] are the same in “%Inh” value: 19% for the first, 19% for the second.

Compared with CCn1c(-c2nonc2N)nc2c(C#CC(C)(C)O)nc(OC[C@H](N)c3ccccc3)cc21 [GSK943949], CCn1c(-c2nonc2N)nc2c(C#CC(C)(C)O)ncc(OCCCCN)c21.O=C(O)C(F)(F)F.O=C(O)C(F)(F)F [GSK507274] is higher in “%Inh” value: 0% for the first, 5% for the second.

Going from CN(c1ccc(NC(=O)Nc2cc(C(F)(F)F)ccc2F)cc1)c1ccnc(Nc2ccc(S(N)(=O)=O)cc2)n1 [GW809893] to CC(=O)N1CCN(c2ccc(Nc3nccc(-c4sc(C(C)C)nc4-c4cccc(NS(=O)(=O)c5cccc(Cl)c5)c4)n3)cn2)CC1 [GSK1660437], the “%Inh” value falls from 22% to 7%.

O=C(Nc1n[nH]c2nc(-c3ccc(O)cc3)ccc12)C1CC1 [SB-710363] and Fc1ccc(-c2ncn(C3CCNCC3)c2-c2ccnc(Oc3ccc(-c4ccccc4)cc3)n2)cc1 [SB-245391] are the same in “%Inh” value: 0% for the first, 0% for the second.

First: Nc1ncnc2c1nc(-c1ccccc1)n2-c1ccccc1 [SKF-97293]
Second: CN(C)S(=O)(=O)c1cc(-c2ccc3nccc(-c4cccc(S(N)(=O)=O)c4)c3c2)cnc1N [GSK1669921]
The “%Inh” value of the first is lower: 0% for the first, 26% for the second.

Compared with COc1cccc(C2=C(Nc3ccc(Cl)c(C(=O)O)c3)C(=O)NC2=O)c1 [SB-390769], CC(=O)Nc1nc2cnc(Nc3cc(NC(=O)c4cccc(C5(C#N)CC5)c4Cl)ccc3C)nc2s1 is lower in “%Inh” value: 15% for the first, 0% for the second.

First: c1ccc(Oc2ccc(Nc3ccnc4cc(-c5ccc(CNCCN6CCOCC6)o5)ccc34)cc2)nc1 [GW567145]
Second: CN1CCN(Cc2cccc(-c3ccc4c(Nc5ccc(Oc6ccccc6)cc5)ccnc4c3)c2)CC1 [GW578342]
The “%Inh” value of the first is lower: 10% for the first, 17% for the second.

With COc1cc(Nc2ncc3c(C)nc(-c4cc5ccccc5[nH]4)n3n2)cc(OC)c1OC [GW869516] the “%Inh” value was 30%.
